Measured values reported in publication PMC5540273 (PLoS ONE, 2017).

Assays:
Conditions in all cases: concentration: 1 μM, replicates: in singlicate; n = 1
[1] = tested on: T1, TIE2
T1 construct: gene TEK

[2] = tested on: TLK1
[3] = tested on: TLK2
[4] = tested on: TNIK
[5] = tested on: TNK1
[6] = tested on: TNK2
[7] = tested on: TNNI3K
[8] = tested on: T2, TRKA
T2 construct: gene NTRK1

[9] = tested on: TRKB
[10] = tested on: T3, TRKC
T3 construct: gene NTRK3

[11] = tested on: TRPM6
[12] = tested on: TSSK1B
[13] = tested on: TSSK3
[14] = tested on: TTK
[15] = tested on: TXK
[16] = tested on: TYK2(JH1domain-catalytic)
[17] = tested on: TYK2(JH2domain-pseudokinase)
[18] = tested on: TYRO3
[19] = tested on: ULK1
[20] = tested on: ULK2
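Also: KINOMEscan kinase panel screen.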

| Compound | %Inh [1] [%] | %Inh [2] [%] | %Inh [3] [%] | %Inh [4] [%] | %Inh [5] [%] | %Inh [6] [%] | %Inh [7] [%] | %Inh [8] [%] | %Inh [9] [%] | %Inh [10] [%] | %Inh [11] [%] | %Inh [12] [%] | %Inh [13] [%] | %Inh [14] [%] | %Inh [15] [%] | %Inh [16] [%] | %Inh [17] [%] | %Inh [18] [%] | %Inh [19] [%] | %Inh [20] [%] |
| --- | --- | --- | --- | --- | --- | --- | --- | --- | --- | --- | --- | --- | --- | --- | --- | --- | --- | --- | --- | --- |
| O=C(Nc1ccc2c(c1)OCO2)NC1CCN(c2ccnc(NCc3ccc(F)cc3)n2)CC1 [GSK1379859] | 0 | 0 | 0 | 0 | 0 | 7 | 1 | 0 | 15 | 6 | 47 | 0 | 12 | 0 | 0 | 0 | 0 | 0 | 12 | 0 |
| COc1ccc(-n2cnc3c(N)ncnc32)cc1 [SKF-97236] | 18 | 0 | 0 | 18 | 0 | 0 | 18 | 61 | 9 | 0 | 66 | 11 | 0 | 28 | 12 | 11 | 24 | 0 | 21 | 10 |
| Cc1nn2c(=O)cc(N3CCOCC3)nc2n1Cc1cccc(Cl)c1Cl [GSK2342769] | 0 | 0 | 0 | 0 | 0 | 16 | 5 | 0 | 0 | 4 | 0 | 0 | 6 | 0 | 13 | 10 | 4 | 0 | 17 | 0 |
| Cc1nnc(-c2ccc(C)c(-c3ccc(C(=O)O)cc3)c2)o1 [GW608005] | 0 | 0 | 0 | 0 | 0 | 0 | 0 | 0 | 20 | 0 | 1 | 10 | 0 | 12 | 0 | 15 | 8 | 0 | 8 | 0 |
| Cc1ccc(Oc2ccc(Nc3ncnc4cc[nH]c34)cc2C)cn1 | 13 | 6 | 12 | 0 | 0 | 12 | 3 | 42 | 14 | 17 | 0 | 5 | 0 | 31 | 6 | 22 | 15 | 3 | 11 | 0 |
| CN1C(=O)C(Nc2ccccc2)=C(c2ccccc2)C1=O [SB-300079] | 0 | 3 | 41 | 7 | 0 | 0 | 0 | 0 | 9 | 11 | 0 | 0 | 0 | 0 | 0 | 0 | 17 | 0 | 6 | 12 |
| Cc1ccccc1COc1cc(-n2cnc3cc(Cl)ccc32)sc1C(N)=O [GW813349] | 0 | 0 | 0 | 30 | 12 | 0 | 0 | 0 | 0 | 5 | 0 | 3 | 0 | 2 | 9 | 5 | 5 | 5 | 0 | 0 |
| Cc1ccc(-c2ccc3c(ccc4sc5c(c43)NC[C@@H](C)N=C5N(C)C)n2)cn1 | 0 | 0 | 0 | 2 | 34 | 0 | 0 | 0 | 0 | 0 | 0 | 0 | 0 | 0 | 0 | 0 | 0 | 0 | 0 | 0 |
| CCS(=O)(=O)c1ccc(OC)c(Nc2ncc(-c3ccc(F)cc3)o2)c1.Cl [GW591947] | 0 | 0 | 0 | 0 | 0 | 12 | 8 | 15 | 0 | 0 | 4 | 10 | 13 | 0 | 0 | 1 | 0 | 4 | 0 | 0 |
| COC(=O)c1c(-c2ccccc2)c2cc(C)ccc2c(=O)n1Cc1ccccc1 | 0 | 9 | 0 | 0 | 0 | 0 | 0 | 0 | 0 | 0 | 0 | 0 | 0 | 5 | 0 | 0 | 0 | 0 | 0 | 0 |
